Source: PubChem BioAssay (NMMLSC)
RGS7-Gao – regulators of human RGS7-Galphao interaction. P09471. Multiplexed bead flow cytometry, RGS7-Galphao binding; actives lie on both sides. binding response (% of control), % at 10 µM. hit rate 0.35% among 220,000; in the data active = binding response below about 49% or above about 150%; inconclusive = no clear call, values can overlap the other calls; inactive = in between;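 also: fluorescent Galphao held in activated GDP-AlF4 state binding bead-coupled RGS7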
Target sequence (P09471 whole entry, looked up): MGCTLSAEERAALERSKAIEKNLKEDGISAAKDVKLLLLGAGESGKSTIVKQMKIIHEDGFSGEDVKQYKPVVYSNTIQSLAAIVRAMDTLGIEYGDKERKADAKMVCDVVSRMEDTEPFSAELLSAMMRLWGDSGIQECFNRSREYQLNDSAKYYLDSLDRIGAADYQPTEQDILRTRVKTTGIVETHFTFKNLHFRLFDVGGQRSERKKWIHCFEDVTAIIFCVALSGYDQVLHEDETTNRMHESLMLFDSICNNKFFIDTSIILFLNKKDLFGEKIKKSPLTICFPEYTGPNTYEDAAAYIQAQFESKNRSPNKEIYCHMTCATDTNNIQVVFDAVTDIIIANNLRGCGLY
RGS4-Gao reg – modulates binding of RGS4 to human Galphao. binding response (% of control), % at 10 µM. hit rate 0.33% among 220,000. P09471. Multiplexed bead flow cytometry; actives lie on both sides; in the data active = binding response below about 49% or above about 150%; inactive = in between;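 also: fluorescent Galphao activated with aluminum fluoride binding bead-coupled RGS4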
RGS16-Gao HTS – modulates binding between human RGS16 and Galphao; O15492+P09471; bead-based flow cytometry RGS16-Galphao binding, fluorescence; actives lie on both sides; binding response (% of control), % at 10 µM; hit rate 0.38% among 220,000; AID 1441;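 also: Galphao activated by GDP with aluminum fluoride before binding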
Target sequence (O15492 whole entry, looked up): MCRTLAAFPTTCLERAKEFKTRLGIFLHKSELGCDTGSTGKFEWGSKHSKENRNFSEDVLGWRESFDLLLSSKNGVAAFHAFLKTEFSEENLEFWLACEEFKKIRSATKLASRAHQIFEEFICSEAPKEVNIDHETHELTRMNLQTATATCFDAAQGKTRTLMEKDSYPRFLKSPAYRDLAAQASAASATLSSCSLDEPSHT
Target sequence (P09471 whole entry, looked up): as the sequence (P09471 whole entry, looked up) above
RGS8-Gao – regulators of human RGS8-Galphao interaction | P09471 | multiplexed bead flow cytometry, RGS8-Galphao binding; actives lie on both sides | response (percent of control binding), % at 10 µM | hit rate 0.34% among 220,000 | AID 1423; in the data active = response below about 60% or above about 140%; inactive = in between;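 also: Galphao activated as the GDP aluminium fluoride complex binding bead-coupled RGS8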
GSH fluor – compound fluoresces at 488/530 nm on GSH beads | fluorescence (KMESF) at 10 µM | AID 1776 | GSH beads flow cytometry, compound fluorescence 488/530 nm; hits give high values | hit rate 0.25% among 190,000; in the data active = fluorescence above about 89;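 also: glutathione beads carrying GST-tagged Bcl family fusion proteins plus one bare bead set; values are compound well signal with DMSO vehicle wells as background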
Avidin fluor – compound fluoresces at 488/530 nm on avidin beads; compound fluorescence 488/530 nm, flow cytometry; hits give high values; fluorescence (KMESF) at 10 µM; hit rate 0.38% among 220,000; AID 1775; in the data active = fluorescence above about 47
RGS-Gao – modulates binding between human RGS4 and Galphao; shares compounds with RGS16-Gao HTS; multiplexed bead flow cytometry, RGS–Galpha-o binding; RGS4–Galpha-o binding response, % at 10 µM; hit rate 99% among 1,600; AID 1504;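 also: fluorescently labeled Galpha-o bound to GDP with aluminium fluoride binding biotinylated RGS beads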
Biotin-avidin – counter-screen: compounds disrupting biotin binding to avidin beads; shares compounds with RGS16-Gao HTS; streptavidin beads, fluorescein-biotin binding, flow cytometry; inhibition, % at 10 µM; 1,700 tested, under 10 active; AID 1783;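 active = inhibition above 50%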;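 also: median green fluorescence of gated singlet beads compared with DMSO control wells; 0% = DMSO wells and 100% = complete loss of bead fluorescence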
RGS8-Gao single – RGS8-Galphao interaction regulation, single point confirmation | shares compounds with RGS16-Gao HTS | bead-based flow cytometry RGS8-Galphao binding, fluorescence; actives lie on both sides | binding response (% of control), % at 10 µM | hit rate 3% among 1,700 | AID 1836; in the data active = binding response below about 72% or above about 130%; inactive = in between;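 also: Galphao activated as GDP AlF4 complex before binding bead RGS8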
RGS7-Gao confirm – confirmation of regulators of human RGS7-Galphao interaction | bead-based flow cytometry RGS7-Galphao binding; actives lie on both sides | response (percent of control binding), % at 10 µM | AID 1837 | hit rate 7.8% among 1,700 | shares compounds with RGS16-Gao HTS; in the data active = response below about 75% or above about 130%; inactive = in between;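 also: fluorescent Galphao activated with GDP and aluminum fluoride binding bead-coupled RGS7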
RGS16-Gao conf – confirmation of regulators of human RGS16-Galphao interaction; shares compounds with RGS16-Gao HTS; bead-based flow cytometry, RGS16-Galphao binding; actives lie on both sides; response (% of control binding), % at 10 µM; hit rate 4% among 1,700; AID 1838; in the data active = response below about 74% or above about 130%; inactive = in between;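 also: Galphao activated as the GDP aluminium fluoride complex binding bead-coupled RGS16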
RGS4-Gao confirm – confirmation of regulators of human RGS4-Galphao interaction. shares compounds with RGS16-Gao HTS. RGS4-Galphao binding, multiplexed bead flow cytometry; actives lie on both sides. binding response (% of control), % at 10 µM. hit rate 4% among 1,700; in the data active = binding response below about 74% or above about 130%; inactive = in between
RGS19-Gao conf – confirmation of regulators of human RGS19-Galphao interaction | shares compounds with RGS16-Gao HTS | bead-based flow cytometry RGS19-Galphao binding; actives lie on both sides | response (percent of control binding), % at 10 µM | hit rate 5% among 1,700; in the data active = response below about 50% or above about 160%; inactive = in between;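 also: 100% = no compound control and 0% = blank background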
The depositor's hits bear a star; u = inconclusive; x = no result shown; [ ] = remark or other dose. This is a sample that favours compounds with a hit; in the whole collection about 1.2% have one here. Unless noted, no rule for the calls is given here.

SMILES | RGS7-Gao | RGS4-Gao reg | RGS16-Gao HTS | RGS8-Gao | GSH fluor | Avidin fluor | Biotin-avidin | RGS8-Gao single | RGS7-Gao confirm | RGS16-Gao conf | RGS4-Gao confirm | RGS19-Gao conf | others
Cc1cc(NC(=O)c2ccccc2)n(C(C)(C)C)n1 | u | 99 | 100 | 101 | x | 4 | x | x | x | x | x | x
COC(=O)c1cc(NC(=O)/C=C/c2ccccc2)ccc1O | 107 | 100 | 111 | 105 | 12 | 13 | x | x | x | x | x | x
CC(=O)Nc1ccc(NC(=O)C2CC(=O)N(c3ccccc3Cl)C2)cc1 (stereo not drawn) | 101 | 98 | 105 | 102 | 17 | 7 | x | x | x | x | x | x
CN(C)[C@@H]1C(=O)C(C(=O)NCN2CCCC2)=C(O)[C@@]2(O)C(=O)C3=C(O)c4c(O)cccc4[C@@](C)(O)C3CC12 (stereo partly drawn) | 8.3* | 21* | 8 | 18* | 9 | -2 | -2 | 53* | 26* | 54* | 60* | 35*
Cn1cnnc1SCC(=O)Nc1c(F)cc(F)cc1Br | x | x | x | x | 41 | x | 1 | 102 | 97 | 101 | 101 | 96
CCOc1cccc2cc(C(C)=O)oc12 | 10* | 11* | 5.6* | 11* | 14 | x | 1 | 101 | 102 | 102 | 101 | 113
O=C(CN1C(=O)CC(c2ccccc2)=Nc2ccccc21)NCc1ccco1 | 1.6* | 3.2* | -0.5* | 4.7* | 29 | -2 | -2 | 102 | 102 | 102 | 102 | 94
CCOC(=O)C1CCCN(C(=O)C(C)Oc2ccc(Cl)cc2Cl)C1 (stereo not drawn) | 102 | 101 | 105 | 102 | 38 | 7 | x | x | x | x | x | x
CCCC(=O)NC(=S)Nc1cccc(C(C)=O)c1 | 119 | 114 | 326 | 145*[activator] | 36 | 14 | 1 | 100 | 100 | 100 | 100 | 98 | RGS-Gao=114*
Cc1c(Br)c(C(F)(F)F)nn1CC(=O)NCc1ccccc1 | 110 | 109 | 203*[activator] | 127 | 19 | 13 | -1 | 102 | 101 | 102 | 102 | 90 | RGS-Gao=109*
CCc1ccc(NC(=O)CN2CCc3ccccc3C2)cc1 | 102 | 101 | 100 | 102 | 14 | 33 | x | x | x | x | x | x
NC(=O)C1CCCN(C(=O)c2ccc(Cl)cc2)C1 (stereo not drawn) | 98 | 97 | 99 | 98 | 39 | 9 | x | x | x | x | x | x
COc1cc(C(C(=O)NCc2ccccc2)N(Cc2ccco2)C(=O)c2cnccn2)cc(OC)c1OC (stereo not drawn) | 100 | 103 | 110 | 105 | 12 | 10 | x | x | x | x | x | x
CNc1ccccc(-c2ccc3cc4c(cc3n2)OCO4)c1=O | 98 | 102 | 100 | 101 | 6 | 4 | x | x | x | x | x | x
CC(=O)Nc1cnc2ccccc2n1 | 181*[activator] | 113 | 108 | 102 | 24 | 102* | 0 | 100 | 102 | 97 | 96 | 91 | RGS-Gao=113*
O=C(COc1ccc(Br)cc1)N1CCN(c2ccc([N+](=O)[O-])c(N3CCCCC3)c2)CC1 | 100 | 101 | 101 | 101 | 12 | 12 | x | x | x | x | x | x
Cc1nn(-c2ccccc2)c(C)c1NC(=O)Cc1cccs1 | 55 | 56 | 58 | 68 | 17 | 6 | x | x | x | x | x | x
COc1ccc(/C=C/c2nnc(NC(C)=O)s2)cc1 | u | 158*[activator] | 144 | 110 | x | 44 | -2 | 100 | 106 | 101 | 102 | 106
Cc1nc(N2CCN(c3ccccc3)CC2)[nH]c(=O)c1CCC(C)C | u | 100 | 96 | 101 | 15 | 11 | x | x | x | x | x | x
CC1(C)NC(=O)N(CCOCCOc2ccccc2-c2ccccc2)C1=O | 104 | 104 | 102 | 100 | 10 | 9 | x | x | x | x | x | x
COc1ccc(Nc2nc3[nH]c(=O)cc(O)c3s2)cc1 | 21* | 23* | 12* | 16* | 14 | 2 | -1 | 99 | 87 | 95 | 94 | 70
CCC1(CC)NC(=O)N(CC(=O)OCC(=O)Nc2ccc(F)c(F)c2F)C1=O | 104 | 106 | 105 | 102 | 17 | 5 | x | x | x | x | x | x
O=C(CN1CCN(Cc2ccc(Cl)cc2)C1=O)NCCCN1CCOCC1 | 8.9* | 18* | 13* | 14* | 19 | -1 | 2 | 100 | 100 | 101 | 102 | 100
CCCCCCn1c(SCC(=O)c2c(N)n(C)c(=O)n(C)c2=O)nc2ccccc21 | 101 | 104 | 107 | 109 | 45 | 7 | x | x | x | x | x | x
COc1ccc(OC)c(NC(=O)c2ccc(CSc3ncccn3)cc2)c1 | 104 | 99 | 102 | 100 | 26 | 12 | x | x | x | x | x | x
SMILES | RGS7-Gao | RGS4-Gao reg | RGS16-Gao HTS | RGS8-Gao | GSH fluor | Avidin fluor | Biotin-avidin | RGS8-Gao single | RGS7-Gao confirm | RGS16-Gao conf | RGS4-Gao confirm | RGS19-Gao conf | others
CCOC(=O)c1ccc[n+](CC(=O)c2ccccc2)c1 | 113 | 115 | 14 | 54* | 14 | 4 | 0 | 100 | 100 | 102 | 99 | 99 | RGS-Gao=115*
Nc1ccc2nc(-c3ccc(N)c(Cl)c3)[nH]c2c1 | 101 | 101 | 102 | 102 | 12 | 7 | x | x | x | x | x | x
CC(=O)C12C3C4C(C5C1C3C5(Br)C41OCCO1)C21OCCO1 (stereo not drawn) | 90 | 93 | 22* | 86 | 8 | 7 | -2 | 112 | 117 | 112 | 113 | 99 | RGS-Gao=93*
CC(=O)Oc1ccc(C2OC(=O)c3ccccc3N2C(C)=O)cc1 (stereo not drawn) | x | x | x | 106 | 40 | x | 0 | 98 | 97 | 96 | 98 | 100
Cc1ccc(OCCn2nc3ccccc3n2)c(C)c1 | 192*[activator] | 121 | 107 | 96 | 8 | 154* | 0 | 101 | 105 | 106 | 106 | 88 | RGS-Gao=121*
CC(=O)Oc1ccccc1N1C(=O)c2ccc(C(=O)O)cc2C1=O | 94 | 96 | 33 | 91 | 45 | 3 | x | x | x | x | x | x
O=[N+]([O-])c1ccc(Sc2cccc[n+]2[O-])c2nonc12 | u | 84 | 3.0* | 36* | x | 4 | -2 | 52* | 81 | 26* | 77 | 21* | RGS-Gao=84*
O=C(O)CCCC(=O)Nc1cccc2cccnc12 | 151*[activator] | 107 | 71 | 88 | 20 | 89* | 1 | 96 | 95 | 99 | 98 | 93 | RGS-Gao=107*
COc1ccc(-n2c3c(cc(C(=O)NNc4ccccc4C)c2=O)C(=O)CC(C)(C)C3)cc1 | 92 | 84 | 86 | 93 | 12 | 8 | x | x | x | x | x | x
